Compound activity: PubChem, National Center for Advancing Translational Sciences (NCATS)
Shown are actives, neighbours in structure and some others; about 2.7% of the full set was active somewhere.
RXFP1 antag: blocks the human relaxin receptor RXFP1; actives 0.59% (n = 350,000); Q9HBX9; HEK293-RXFP1, relaxin-stimulated cAMP HTRF, 30 min; active compounds read low; activity change, negative = inhibition, % at 57.5 µM;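 active = activity change of -60% or lower, but not beyond a set lower limit; inconclusive = change between -60% and -40%, or beyond the set limit; inactive = change above -40%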
gsp antagonist: antagonizes gsp, the McCune-Albright syndrome mutation; Potency, µM (titrated, usually from 76.9 µM), usual class: inhibitors; actives 0.4% (n = 340,000); AID 624288; gsp-mutant cells, cAMP HTRF, 30 min; calls by dose curve; cell line not stated here;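 also: intracellular cAMP measured with PDE inhibitor Ro 20-1724 present during compound exposure; nearly all actives have a fitted effect of over 65% in size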
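Measurement of cellular cAMP by homogeneous time-resolved fluorescence following a 30 min compound exposure at 37C. The PDE inhibitor […] was present throughout; the assay buffer was DPBS with 0.05% BSA and 0.005% Tween 20.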
pAkt inh: blocks phosphorylation of Akt | Neuro2A IGF-stimulated pAkt S473 HTRF, 20 min; active compounds read low | activity change, % for hits at 50 µM | actives 0.32% (n = 360,000); in the data active = activity change below about -80%; inconclusive = mostly about -51% to -80%
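Single-point screen (50 µM final compound) in Neuro2A cells stimulated 20 min with 6 nM IGF at 37 deg C. After lysis, Ser473-phosphorylated Akt read by HTRF (ex 330 nm, em 615/665 nm) as the 665/615 ratio.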
RXFP1 agonist: activates the human relaxin receptor RXFP1; Potency, µM (top dose mostly 57.5 µM), most hits filed as activators; AID 2676; Q9HBX9; actives 0.3% (n = 370,000); HEK293T-RXFP1 cAMP TR-FRET, 30 min; response scale: percent of porcine relaxin response, buffer zero; active = well fitted activation curve with a large enough effect; inconclusive = small, poorly fitted or top-dose-only effect; also: nearly all actives have a fitted effect of over 60% in size
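HEK293 cells stably expressing RXFP1, treated 30 min at 37C with compounds plus PDE4 inhibitor Ro 20174; cAMP measured by HTRF TR-FRET. Normalized to buffer and 29 nM porcine relaxin; EC50 by Hill fit.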
ClpP mod: qHTS Assay for Activators of ClpP; purified B. subtilis ClpP, FRET peptide cleavage, 20 min; actives 1.9% (n = 340,000); Potency, µM (top dose mostly 57.5 µM); active = well fitted falling curve with a large enough effect; inconclusive = small, poorly fitted or top-dose-only effect; inactive = no such curve, though single readings can be large or run the other way; also: the source files actives as falling curves though it sought activators and does not explain the sign; nearly all actives have a fitted effect of over 65% in size
Target sequence (P80244 whole entry, looked up): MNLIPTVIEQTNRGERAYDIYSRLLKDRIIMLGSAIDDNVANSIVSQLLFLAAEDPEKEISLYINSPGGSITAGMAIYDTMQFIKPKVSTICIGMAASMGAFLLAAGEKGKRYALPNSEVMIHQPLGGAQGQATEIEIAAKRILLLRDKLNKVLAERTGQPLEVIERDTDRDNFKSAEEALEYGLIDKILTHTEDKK
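FRET quenching reversal measured ClpP activation: 10 microg/mL B. subtilis ClpP at pH 8 with the FRET-FV decapeptide, read at 430 nm after 320 nm excitation. The 20-min minus 0-min signal was scaled between DMSO/no-enzyme wells and ADEP (5.8 microM final).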
gsp agonist: agonists of gsp mutant (McCune-Albright syndrome); Potency, µM (doses to about 76.9 µM), most hits filed as activators; gsp mutant cells, cAMP HTRF, 30 min; actives 0.13% (n = 340,000); AID 624287; active = well fitted activation curve with a large enough effect; inconclusive = small, poorly fitted or top-dose-only effect, or another doubt; inactive = no such curve, though single readings can be large or run the other way; cell line not stated here;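 also: phosphodiesterase inhibitor Ro 20-1724 added with compounds to block cAMP breakdown; nearly all actives have a fitted effect of over 60% in size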
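Cells stably selected in G418 were plated at 2000/well, grown 16-24 hr, then given compounds in DMSO with the PDE inhibitor […] (300 uM solution added) for 30 min at 37C; cAMP was read by HTRF.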
A number is an active result; 0 = inactive; ? = inconclusive; - = not tested or not shown; ! = not confirmed by another sample; [ ] = dose if it differs, or a comment.

SMILES	RXFP1 antag	gsp antagonist	pAkt inh	RXFP1 agonist	ClpP mod	gsp agonist
O=C(O)C(SC(C(=O)O)c1ccccc1)c1ccccc1 (configuration not stated)	0	0	0	-	28µM	0
O=C(c1cc2nc(-c3ccccc3)cc(C(F)(F)F)n2n1)N1CCCC1	0	0	0	-	0	0
O=C(/C=C/c1ccccc1)NC(=S)Nc1ccc(CN2CCOCC2)cc1	-62.7	?	0	0	-	0[15.4 µM]
CC(=O)OCP(C)(=O)COC(C)=O	0	0	-121%	0	0	0
Oc1ccc(COc2cccc3ccccc23)c2cccnc12	-	-	-	0	-	-
COCc1cc(C)nc(OCC(=O)N/N=C/c2ccccc2O)c1C#N	0	0	0	0	-	0[15.4 µM]
CCCCc1c(C)c2ccc(OCC(C)=O)cc2oc1=O	0	0	0	0	4µM	0
CN(CC(=O)Nc1ccc(F)c(F)c1F)C(=O)CCc1nc2sc3c(c2c(=O)[nH]1)CCCC3	-62.9	0	0	0	-	0[15.4 µM]
COc1ccccc1NS(=O)(=O)c1cc(C)ccc1C	0	6.3µM	0	0	0	0
COCCCn1cc(CN2CC(N3CCN(CCO)CC3)CS2(=O)=O)nn1 (configuration not stated)	-	-	0	-	0	-
Cc1cc(C)c(C)c(S(=O)(=O)Nc2ccccc2C(=O)O)c1C	0	0	0	0	-	0
COc1ccccc1N(C)c1cc2c(c3c1ccn3C)C1CCC2C1 (configuration not stated)	-	-	0	-	32µM	-
CC(C)(C)c1ccc(-c2c(C#N)c(N)nc3c2CCCC3)s1	0	0	0	0	32µM	0
COc1ccccc1CCNC(=O)C1(c2cccs2)CCOCC1	-	-	-	0	0	-
NC(=O)SCC(=O)Nc1ccc(Cl)c(Cl)c1	-71.4	0	0	0	0	0
COc1ccc([C@H]2CC(=O)C=C(c3ccc(CNC(=O)OC(C)(C)C)cc3)C2)cc1	-	35.5µM	0	0	0	0
FC(F)(F)c1ccc(N2CCN(c3ncnc4c3nnn4Cc3ccccc3)CC2)nc1	0	0	-86%	0	?	0
CCOC(=O)C1CCCN(CC(=O)Nc2c(C(=O)OC)[nH]c3ccc(Br)cc23)C1 (configuration not stated)	0	?	-	0	0	0
CCCc1nn2c(=O)cc(CSCC(=O)Nc3nnc(CC)s3)nc2s1	0	0	0	0	0	?
Cc1ccc(S(=O)(=O)c2nnn3c2nc(NCc2ccc4c(c2)OCO4)c2sccc23)cc1	0	-	-	0	?	-
CCOc1ccc(Nc2c(S(=O)(=O)c3ccccc3)cnc3ccc(CC)cc23)cc1	0	-	-	0	0	-
CCOC(=O)c1nn(-c2ccc(C)cc2)c(=O)cc1OCC(=O)Nc1ccc(OC)cc1	0	0	0	0	8.9µM	0
CCOC(=O)Cc1c(C)nc2c(-c3ccc(Cl)cc3)c(C)[nH]n2c1=O	0	0	0	0	14µM	0
CCc1ccc(S(=O)(=O)c2c(C(=O)c3ccccc3)cnc3ccc(CC)cc23)cc1	0	-	-	0	0	-
CCOC(=O)CNc1c(-c2ccc(O)cc2)nc2ccccn12	0	0	0	0	31.6µM	0
SMILES	RXFP1 antag	gsp antagonist	pAkt inh	RXFP1 agonist	ClpP mod	gsp agonist
COc1ccc(-c2cnc3c(c2)CCC3(C#N)C#N)cc1	0	0	0	0	16µM	0
Cc1ccc(C)c2c1NC(C(=O)O)C1CC=CC21 (configuration not stated)	-	-	-	-	0	-
CCOC(=O)c1ccccc1NC(=O)c1ccccc1NS(C)(=O)=O	0	0	0	0	35.5µM	0
OCCN(CCO)c1ccc(C(c2ccccc2Cl)c2ccc(N(CCO)CCO)cc2Cl)c(Cl)c1	-60	?	0	0	0	0
Cc1ccc(-c2cc(C#N)c(=O)n(Cc3c(Cl)cccc3Cl)c2)cc1	0	0	0	0	7.1µM	?
CC1(C)C(=O)OC(c2cccn2-c2ccc([N+](=O)[O-])cc2)C2(CCCCC2)C1=O (configuration not stated)	0	0	0	0	0	0
Cc1ccc(C2Nc3ccccc3C(=O)N2Cc2ccco2)cc1 (configuration not stated)	0	0	0	0	25µM	0
Cc1ccc(C)c(N2CCN(C(C(=O)NC3CCCC3)c3ccco3)CC2)c1 (configuration not stated)	-	-	0	-	0	-
O=C(COc1ccc(Br)cc1Cl)NC(=S)N1CCc2ccccc21	0	0	0	0	-	0
